# USP7 block: human USP7 deubiquitinase inhibition. inhibition, % at 20 µM. hit rate 0.3% among 47,000. purified USP7, Ub-rhodamine cleavage fluorescence
# USP30 inh: human USP30 deubiquitinase inhibition; purified USP30, Ub-rhodamine cleavage fluorescence; inhibition, % at 25 µM; hit rate 5.3% among 47,000; AID 1645860
# USP17 block: inhibitors of human USP17 deubiquitinase; AID 1645855; A8MUK1; hit rate 6.5% among 47,000; purified USP17, Ub-rhodamine cleavage fluorescence, 3 h; inhibition, % at 50 µM
# USP8 inh: inhibitors of human USP8 deubiquitinase; AID 1645853; inhibition, % at 20 µM; purified USP8, Ub-rhodamine cleavage fluorescence, 30 min; hit rate 4.2% among 47,000
# USP28 inh: inhibitors of human USP28 deubiquitinase; Q96RU2; purified USP28, Ub-rhodamine cleavage fluorescence, 30 min; inhibition, % at 25 µM; hit rate 3% among 47,000
# USP10 block: inhibitors of human USP10 deubiquitinase | inhibition, % at 20 µM | Q14694 | purified USP10, Ub-rhodamine fluorescence, 60 min | hit rate 1.1% among 47,000 | AID 1645856
# * = called active by the depositor; nt = not tested or not shown. Most compounds without a hit are left out; they make up all but 13% or so of the library. Cut-off read from the data, not from the text of the source: active = inhibition above about 30%; inactive = the rest.
SMILES,USP7 block,USP30 inh,USP17 block,USP8 inh,USP28 inh,USP10 block
COc1ccccc1C1CC(=O)N(c2ccccc2)C2=C1C(=O)OC2 (centres undefined),-39,23,4,-62,3,0
Cc1ccc(CNC(=O)c2nn(C)c3c2CCc2sccc2-3)cc1,8,33*,nt,16,36*,14
Cc1nn(-c2ccccc2)c2[nH]c(=O)c(CNCc3ccccc3Cl)cc12,1,-36,-4,72*,-1,1
Cc1ccc(CC(=O)Nc2ccc(C)cc2-c2n[nH]c(C3CC3)n2)cc1,9,-22,-15,64*,-6,30*
Cc1ccc(-c2ncc(C(=O)Nc3c(F)cccc3F)c(-c3ccncc3)n2)cc1,-18,-469,-135,61*,-109,-3
O=C(c1ccc(Cl)cc1)[C@H]1[C@]2(C(=O)Nc3ccccc32)[C@@H]2CCCN2[C@@]12C(=O)Nc1ccccc12,-32,5,11,10,7,7
OCCNc1nc(-c2ccccc2)nc2c1oc1ccccc12,9,71*,60*,-10,18,5
O=C(CCc1nnc2n(Cc3ccccc3)c(=O)c3ccccc3n12)NCc1ccc2c(c1)OCO2,-9,14,39*,39*,2,44*
Cc1ccc(CN2CCc3oc(C)c(C(=O)NCC4CCCO4)c3C2)cc1 (centres undefined),-3,-70,-24,-19,-12,-15
Cc1c(C(=O)N(C)c2ccccc2)nnn1-c1ccc2noc(-c3ccccc3)c2c1,-12,6,0,-62,11,5
Cn1ncc2c1C(COCC1CC1)N(C(=O)c1ccccn1)CC2 (centres undefined),-5,-24,-7,-43,-15,-4
COc1ccccc1CNCC(O)(c1ccccc1)c1ccc(F)cc1 (centres undefined),-27,36*,8,4,20,0
COc1ccc2c(CNCCc3ccccc3)c(C(=O)O)n(Cc3ccc(F)cc3Cl)c2c1,-32,30*,-10,0,21,13
CC(C)Cn1c(=O)c2nscc2n(CC(=O)NC2CCCC2)c1=O,-2,nt,-13,-4,nt,-1
Cc1ccccc1NC(=O)NCCc1cn(C)c2ncccc12,3,9,11,18,11,2
CCOc1ccc(-n2c(C)c(C)c3c2ncn2nc(-c4ccccn4)nc32)cc1,0,10,3,1,6,-2
N#Cc1ccc(NC(=O)Nc2cccn(Cc3ccc(F)cc3)c2=O)cc1,-5,26,93*,95*,84*,37*
COc1ccc(C(=O)N2CCC(n3c(=O)[nH]c4cncnc43)C2)cc1F (centres undefined),-1,-8,-7,-4,-9,0
COc1ccc(CNC2C3CC4CC(C3)CC2C4)c(OC)c1 (centres undefined),4,16,1,-6,12,1
COc1ccc(C(=O)Nc2ccc3c(c2)OCCCO3)cn1,-2,4,0,-11,32*,1
O=C(c1ccc(N2CCCS2(=O)=O)cc1)N1CC=C(c2ccccc2)CC1,-10,-4,0,-5,2,1
O=C(NC1CCCc2ccccc21)c1cc(=O)[nH]c2ccccc12 (centres undefined),4,-44,41*,0,-4,4
COc1cccc(-c2cc(C(=O)Nc3cccc(C)c3)[nH]n2)c1,-5,-19,3,-5,-15,2
O=C(NCCc1nc2ccccc2[nH]1)c1[nH]nc2c1CCc1ccccc1-2,6,45*,10,14,18,-2
COc1cc2[nH]c(=O)n(CCN3CCN(C(=O)c4ccco4)CC3)c(=O)c2cc1OC,0,-7,-4,-2,0,-3
COc1ccc(Cn2c(=O)[nH]c3cc(C(=O)N4CCC(Cc5ccccc5)CC4)ccc3c2=O)cc1,9,37*,7,28,17,11
O=C(c1cccc2c1C(=O)N(C1CCCCC1)C2)N1CCN(c2ccccn2)CC1,-7,-46,-23,-8,-8,-3
COc1cccc(NC(=O)Cn2cc(C(=O)c3ccc(C)cc3)c(=O)c3cc(Cl)ccc32)c1,35*,-20,-3,73*,19,43*
